From PubChem BioAssay (Tox21) come the findings set out here.

Values joined by “and” are separate entries in the source; they are usually repeats but may differ in a detail not shown here. Identical values can stand only once. More than one record can exist for a structure, and the calls need not agree. Active and inactive are the calls of the source. Unless noted, the call rests on the fitted dose curve; in most records, active means well fitted curve in the direction sought with a large enough effect in the repeat runs; inconclusive means weak or mixed curves; inactive means no such curve, though single readings can be large; an effect the other way counts as inactive or inconclusive.

Assay [1] is described as follows: qHTS assay to identify small molecule antagonists of the glucocorticoid receptor (GR) signaling pathway - cell viability counter screen (AID 720693). Further: nearly all actives have a fitted effect of over 55% in size. Further: potency means the concentration at half of the fitted maximal effect.
Assay [2] in a line: qHTS assay for identifying genotoxic compounds that show differential cytotoxicity against isogenic chicken DT40 cell lines with known DNA damage response pathways - wild type cell line (AID 743012). Further: nearly all actives have a fitted effect of over 60% in size. Further: potency means the concentration at half of the fitted maximal effect. The gist of the method:
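Cytotoxicity in repair-proficient parental chicken DT40 cells serves as the comparator for Rad54/Ku70- and Rev3-deficient lines. Cells were exposed to compounds for 40 h at 37 C/5% CO2, and ATP-based luminescence (CellTiter-Glo) measured viability.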

The nature of assay [3]: qHTS assay for identifying genotoxic compounds that show differential cytotoxicity against isogenic chicken DT40 cell lines with known DNA damage response pathways - Rev3 mutant cell line (AID 743014; further: nearly all actives have a fitted effect of over 55% in size; further: potency means the concentration at half of the fitted maximal effect). (Quantitative high-throughput screening tests each substance at several concentrations.)
Assay [4] in a line: qHTS assay for identifying genotoxic compounds that show differential cytotoxicity against isogenic chicken DT40 cell lines with known DNA damage response pathways - Rad54/Ku70 mutant cell line (AID 743015). Further: nearly all actives have a fitted effect of over 60% in size. Further: potency means the concentration at half of the fitted maximal effect.
A short description of assay [5]: qHTS assay to identify small molecule antagonists of the androgen receptor (AR) signaling pathway - cell viability counter screen (AID 743033; further: nearly all actives have a fitted effect of over 45% in size; further: potency means the concentration at half of the fitted maximal effect).
Assay [6] in a line: qHTS assay to identify small molecule antagonists of the androgen receptor (AR) signaling pathway using the MDA cell line - cell viability counter screen (AID 743041; further: nearly all actives have a fitted effect of over 45% in size; further: potency means the concentration at half of the fitted maximal effect). The gist of the method:
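Cytotoxicity counter screen: MDA-kb2 AR-luc cells, compound + R1881, 16 h, 37C, 0% CO2; CellTiter-Fluor added at 15.5 h, fluorescence read after 30 min.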

Assay [7] in a line: qHTS assay to identify small molecule antagonists of the thyroid receptor (TR) signaling pathway - cell viability counter screen (AID 743064). Further: nearly all actives have a fitted effect of over 50% in size. Further: potency means the concentration at half of the fitted maximal effect. A digest of the protocol:
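Viability of T3-stimulated (1 nM final) GH3.TRE-Luc cells is measured by CellTiter-Fluor fluorescence after 23.5 h compound exposure at 37 °C plus 30 min reagent incubation.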

A short description of assay [8]: qHTS assay to identify small molecule antagonists of the thyroid receptor (TR) signaling pathway (AID 743065). Further: nearly all actives have a fitted effect of over 55% in size. Further: potency means the concentration at half of the fitted maximal effect. The gist of the method:
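GH3.TRE-Luc rat pituitary cells (two TREs driving luciferase) were dosed with compound, then stimulated with 1 nM T3 (final) for 23.5 h at 37 C. ONE-Glo luminescence was the read-out, with CellTiter-Fluor fluorescence as the cytotoxicity counter-screen.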

In assay [9] the test system is thyroid hormone receptor (rat, GH3 cells). The experiment in a line: qHTS assay to identify small molecule agonists of the thyroid receptor (TR) signaling pathway (AID 743066; calls by dose curve).
Assay [10] has as its target Estrogen receptor (Homo sapiens) (UniProt P03372). Put plainly: qHTS assay to identify small molecule antagonists of the estrogen receptor alpha (ER-alpha) signaling pathway (AID 743069; active means well fitted curve in the direction sought with a large enough effect in the signal ratio in the repeat runs, not every such curve was filed as active; inconclusive means weak or mixed curves, or effect the other way; inactive means no such curve, though single readings can be large or run the other way; the % refers to the signal ratio). A digest of the protocol:
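Beta-lactamase FRET fluorescence is read after 2 hr at room temperature with LiveBLAzer B/G substrate. Before that, ER-alpha-bla HEK293 cells sit 4 hr after plating, then receive compound plus 17beta-estradiol and incubate 18 hr at 37C.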

Assay [11] can be described thus: qHTS assay to identify small molecule antagonists of the estrogen receptor alpha (ER-alpha) signaling pathway - cell viability counter screen (AID 743074; calls by dose curve;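 further: HEK293 cells carrying ER-alpha-UAS-bla reporter stimulated with 17beta-estradiol; nearly all actives have a fitted effect of over 45% in size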; further: potency means the concentration at half of the fitted maximal effect).
For assay [12], the target named is Estrogen receptor (Homo sapiens) (UniProt P03372). Put plainly: qHTS assay to identify small molecule agonists of the estrogen receptor alpha (ER-alpha) signaling pathway (AID 743075; calls by dose curve;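 further: HEK293 GripTite cells with ER-alpha and UAS-driven beta-lactamase reporter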; further: potency means the concentration at half of the fitted maximal effect).
Sequence of Estrogen receptor (Homo sapiens) (P03372 whole entry, looked up): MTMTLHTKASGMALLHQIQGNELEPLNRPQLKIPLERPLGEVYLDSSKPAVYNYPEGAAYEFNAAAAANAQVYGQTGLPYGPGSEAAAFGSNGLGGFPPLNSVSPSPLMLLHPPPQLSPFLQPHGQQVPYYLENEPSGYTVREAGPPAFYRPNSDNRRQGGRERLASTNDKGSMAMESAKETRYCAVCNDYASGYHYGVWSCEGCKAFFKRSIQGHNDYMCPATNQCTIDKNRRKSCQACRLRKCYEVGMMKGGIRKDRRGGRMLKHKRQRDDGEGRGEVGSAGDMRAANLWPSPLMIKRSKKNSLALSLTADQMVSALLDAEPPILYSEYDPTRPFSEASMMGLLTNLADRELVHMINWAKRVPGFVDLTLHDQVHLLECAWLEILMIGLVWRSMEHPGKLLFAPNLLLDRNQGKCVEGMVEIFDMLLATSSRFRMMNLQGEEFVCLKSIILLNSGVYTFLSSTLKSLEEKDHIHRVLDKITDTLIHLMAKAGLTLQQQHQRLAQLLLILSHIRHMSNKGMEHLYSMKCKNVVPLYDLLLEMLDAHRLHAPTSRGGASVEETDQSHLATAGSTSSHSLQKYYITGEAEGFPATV
For assay [13] the target is unchanged. The experiment in a line: qHTS assay to identify small molecule agonists of the estrogen receptor alpha (ER-alpha) signaling pathway using the BG1 cell line (AID 743079). Further: nearly all actives have a fitted effect of over 20% in size. Further: potency means the concentration at half of the fitted maximal effect. The following applies: BG1Luc4E2 cells, ERE-luciferase agonist, 22 h; activation: at 70.3 µM (top of the series) unless noted.
The nature of assay [14]: qHTS assay to identify small molecule antagonists of the estrogen receptor alpha (ER-alpha) signaling pathway using the BG1 cell line (AID 743080; calls by dose curve;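 further: BG1 cells stimulated with 17beta-estradiol alongside compound; nearly all actives have a fitted effect of over 25% in size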). A digest of the protocol: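 BG1-Luc-4E2 cells (endogenous full-length ER-alpha, 4xERE luciferase) hormone-starved 5 days in charcoal-stripped FBS, plated 4,000/well for 24 h, then compound plus 17beta-estradiol for 21.5 h at 37 C; ONE-Glo luminescence read.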

A short description of assay [15]: qHTS assay to identify small molecule antagonists of the estrogen receptor alpha (ER-alpha) signaling pathway using the BG1 cell line - cell viability counter screen (AID 743081).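 Further: compound given together with 17beta-estradiol as the ER stimulus; nearly all actives have a fitted effect of over 45% in size.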
The next assay addresses Aromatase (Homo sapiens) (UniProt P11511). The experiment in a line: qHTS assay to identify aromatase inhibitors (AID 743083). Further: nearly all actives have a fitted effect of over 55% in size. Further: potency means the concentration at half of the fitted maximal effect.
The target of assay [16] is Androgen receptor (Homo sapiens) (UniProt P10275). Put plainly: qHTS assay to identify small molecule antagonists of the androgen receptor (AR) signaling pathway (AID 743035; active means well fitted inhibition curve with a large enough effect in the signal ratio in the repeat runs, not every such curve was filed as active; inconclusive means weak or mixed curves, or effect the other way; inactive means no such curve, though single readings can be large or run the other way; the % refers to the signal ratio). The gist of the method: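 Steps: seed AR-UAS-bla GripTite HEK293 cells, incubate 4 h at 37C; pin in test compound, then add agonist R1881; incubate 16 h at 37C; add LiveBLAzer B/G FRET substrate, 2 h at room temperature; read fluorescence.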
Sequence of Androgen receptor (Homo sapiens) (P10275 whole entry, looked up): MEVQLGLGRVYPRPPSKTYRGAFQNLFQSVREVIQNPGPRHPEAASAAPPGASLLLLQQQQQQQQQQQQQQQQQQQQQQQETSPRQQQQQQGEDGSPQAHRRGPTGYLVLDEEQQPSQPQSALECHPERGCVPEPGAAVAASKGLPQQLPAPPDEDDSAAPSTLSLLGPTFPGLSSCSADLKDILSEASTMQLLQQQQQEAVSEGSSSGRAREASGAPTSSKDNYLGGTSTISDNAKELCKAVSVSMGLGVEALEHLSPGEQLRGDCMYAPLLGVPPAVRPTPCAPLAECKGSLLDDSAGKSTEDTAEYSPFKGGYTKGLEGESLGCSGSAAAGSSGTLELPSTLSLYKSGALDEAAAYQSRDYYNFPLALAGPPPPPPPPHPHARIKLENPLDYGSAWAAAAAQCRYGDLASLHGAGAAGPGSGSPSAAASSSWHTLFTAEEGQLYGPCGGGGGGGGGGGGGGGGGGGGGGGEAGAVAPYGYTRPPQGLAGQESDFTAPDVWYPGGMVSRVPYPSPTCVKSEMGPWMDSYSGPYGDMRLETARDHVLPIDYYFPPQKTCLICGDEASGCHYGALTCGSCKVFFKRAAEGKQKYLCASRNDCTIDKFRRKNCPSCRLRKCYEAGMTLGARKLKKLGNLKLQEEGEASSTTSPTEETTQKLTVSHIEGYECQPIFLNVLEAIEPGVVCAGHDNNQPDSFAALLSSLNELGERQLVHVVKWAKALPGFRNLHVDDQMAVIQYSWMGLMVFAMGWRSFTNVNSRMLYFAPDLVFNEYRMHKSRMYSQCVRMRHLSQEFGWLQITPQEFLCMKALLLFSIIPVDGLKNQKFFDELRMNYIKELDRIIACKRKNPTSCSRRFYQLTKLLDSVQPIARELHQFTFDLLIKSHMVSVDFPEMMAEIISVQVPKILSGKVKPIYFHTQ

The target is the same in assay [17]. The experiment in a line: qHTS assay to identify small molecule agonists of the androgen receptor (AR) signaling pathway (AID 743036; active means well fitted activation curve with a large enough effect in the signal ratio in the repeat runs, with a control signal flat, not every such curve was filed as active; inconclusive means weak or mixed curves, or effect the other way; inactive means no such curve, though single readings can be large or run the other way; the % refers to the signal ratio). The gist of the method: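 Screening used 2,000 AR-bla HEK293 cells per well, treated 16 h at 37C with test compounds in DMSO alongside positive and DMSO-only controls; beta-lactamase activity was then read by LiveBLAzer B/G FRET fluorescence after 2 h at room temperature.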

Assay [18] has the same target. The experiment in a line: qHTS assay to identify small molecule agonists of the androgen receptor (AR) signaling pathway using the MDA cell line (AID 743040; further: nearly all actives have a fitted effect of over 20% in size). The note with it: MDA-kb2 AR-luc cells, MMTV luciferase, 16 h; at 70.3 µM (top of the series); stronger effect = higher value. The gist of the method:
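Luciferase read-out, ONE-Glo, 30 min RT. Cells: MDA-kb2 AR-luc, MMTV promoter with AR and GR response elements. Compound exposure 16 h, 37C, 0% CO2, after 5 h pre-incubation. qHTS agonist mode.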

The target is the same in assay [19]. The experiment in a line: qHTS assay to identify small molecule antagonists of the androgen receptor (AR) signaling pathway using the MDA cell line (AID 743042; further: nearly all actives have a fitted effect of over 55% in size). A digest of the protocol: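 MDA-kb2 breast carcinoma cells carrying MMTV-luciferase (AR/GR responsive) were co-treated with compounds and the agonist R1881 for 16 h at 37C. Inhibition read as ONE-Glo luminescence; CellTiter-Fluor fluorescence measured in parallel for cytotoxicity.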
On the % scale 0 is the no-effect control and ±100 the full control effect.

Sequence of Aromatase (Homo sapiens) (P11511 whole entry, looked up): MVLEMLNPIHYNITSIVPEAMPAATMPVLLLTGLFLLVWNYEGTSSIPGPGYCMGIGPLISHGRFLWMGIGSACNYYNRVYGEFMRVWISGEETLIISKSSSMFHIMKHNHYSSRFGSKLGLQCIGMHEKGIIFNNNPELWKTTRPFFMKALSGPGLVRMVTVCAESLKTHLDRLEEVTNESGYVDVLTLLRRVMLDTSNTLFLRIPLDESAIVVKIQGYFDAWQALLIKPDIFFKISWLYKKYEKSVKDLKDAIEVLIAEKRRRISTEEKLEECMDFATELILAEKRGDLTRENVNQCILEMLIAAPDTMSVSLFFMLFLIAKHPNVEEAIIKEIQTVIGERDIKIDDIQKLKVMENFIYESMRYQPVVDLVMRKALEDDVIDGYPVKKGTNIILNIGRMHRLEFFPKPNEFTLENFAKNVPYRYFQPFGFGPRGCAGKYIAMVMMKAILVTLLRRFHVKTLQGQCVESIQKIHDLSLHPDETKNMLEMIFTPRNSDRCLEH

Regarding `CCCCCCCCCCCCCl`, the Potency entry in assay [1], in assay [2], in assay [3], in assay [4], in [5] and in [6] was “inactive” each time. Also, the Potency entry in assay [7], in assay [8], in assay [9], in assay [10], in assay [11] and in assay [14] was “inactive” each time. Further, the Potency result (in [15]; with Aromatase (Homo sapiens)) was “inactive” in each case. For the same molecule, the Potency was 54.2 µM [activator] (active) and inactive in [12]; 30.2 µM (active) and inactive in [13].
Take `CCOP(=S)(OCC)SCn1c(=O)oc2cc(Cl)ccc21`: the Potency entry in assay [1], in assay [5], in [6], in [7], in assay [9] and in assay [10] was “inactive” each time. Also, the Potency entry in [11], in assay [12], in assay [13], in assay [14] and in assay [15] was “inactive” throughout. For the same molecule, the Potency was 27.3 µM (active) in assay [2]; 32.9 µM (active) and 27.3 µM (active) in assay [3]; 46.4 µM (active) and 30.6 µM (active) in assay [4]; 68.6 µM (active) in assay [8]; 65.6 µM (active) with Aromatase (Homo sapiens).
Turning to `O=NN1CCOCC1`, the Potency entry in assay [1], in assay [2], in assay [3], in [4], in assay [5] and in [6] was “inactive” in each case. Also, the Potency entry in assay [7], in assay [8], in assay [9], in assay [10], in assay [11] and in [12] was “inactive” each time. Further, the Potency entry (in assay [13]; in [14]; in assay [15]; in the assay with Aromatase (Homo sapiens)) was “inactive” in each case.
Consider `CCCCOC(=O)COC(=O)c1ccccc1C(=O)OCCCC`, for which the Potency entry in assay [1], in assay [2], in assay [3], in [4], in [5] and in assay [6] was “inactive” in each case. Also, the Potency entry in assay [7], in [8], in assay [9], in assay [10], in assay [11] and in assay [12] was “inactive” throughout. The Potency result (in assay [13]; in assay [14]; in assay [15]; with Aromatase (Homo sapiens)) was “inactive” throughout.
In the case of `CCOP(=S)(OCC)SCSC(C)(C)C`, the Potency entry in assay [1], in assay [2], in [3], in assay [4], in assay [5] and in [6] was “inactive” in each case. Also, the Potency entry in assay [7], in assay [8], in assay [9], in assay [10], in assay [11] and in assay [12] was “inactive” in each case. For the same molecule, the Potency result (in assay [13]; in assay [14]; in assay [15]; in the assay with Aromatase (Homo sapiens)) was “inactive” throughout.
Regarding `COc1ccc(C=O)cc1OC`, the Potency result in [1], in assay [2], in assay [3], in [4], in assay [5] and in [6] was “inactive” throughout. Also, the Potency result in [7], in assay [8], in [9], in assay [10], in [11] and in assay [12] was “inactive” each time. The Potency result (in assay [14]; in [15]; in the assay with Aromatase (Homo sapiens)) was “inactive” each time. For the same molecule, in [13], the Potency entry is “inactive and 6.86 µM (active)”.
For `CC(C)Nc1ccc(Nc2ccccc2)cc1`, the Potency result in [1], in assay [9], in assay [12] and in [15] was “inactive” in each case. Further, the Potency is 5.96 µM (active) and 17.2 µM (active) and 12.2 µM (active) in assay [2]; 10.6 µM (active) and 12.1 µM (active) and 13.7 µM (active) in assay [3]; 8.41 µM (active) and 15.3 µM (active) and 10.9 µM (active) in assay [4]; 21.8 µM (active) and 49 µM (active) in [5]; 68.3 µM (active) and 61.1 µM (active) in assay [6]; 13.3 µM (active) and 30.6 µM (active) in [7]. Moreover, the Potency in assay [8] is 11.9 µM (active) and 30.5 µM (active) and 17.2 µM (active); in [11] it was 48.8 µM (active) and 43.6 µM (active); with Aromatase (Homo sapiens), 13.3 µM (active) and 27.2 µM (active).
Turning to `C[C@]12CCC(=O)C=C1CC[C@@H]1[C@@H]2CC[C@@]2(C)[C@H]1CC[C@]2(C)O`, the Potency in [1] is 15.5 µM (active); in [2], 29.8 µM (active) and 26.6 µM (active) and 21.7 µM (active); in assay [3], 26.6 µM (active) and 29.8 µM (active) and 26 µM (active); in assay [4], 29.8 µM (active) and 26.6 µM (active) and 26.7 µM (active); in assay [7], “inactive and 61.4 µM (active)”; in assay [8] it was 10.6 µM (active) and 24.5 µM (active). The Potency in assay [12] is 2.13 µM [inconclusive] (active) and 4.25 µM [inconclusive] (active) and 1.39 µM [inconclusive] (active); in assay [13], 376 nM (active) and 106 nM (active) and 179 nM (active). Moreover, the Potency result in assay [5], in [6], in assay [9], in [10], in assay [11] and in assay [14] was “inactive” each time. The Potency result (in assay [15]; with Aromatase (Homo sapiens)) was “inactive” throughout.
For `ClCC(Cl)CCl`, the Potency result in assay [1], in assay [2], in [3], in [4], in assay [5] and in assay [6] was “inactive” throughout. Moreover, the Potency entry in assay [7], in assay [8], in [9], in assay [11] and in assay [15] was “inactive” throughout.
On to `Cc1ccc([N+](=O)[O-])cc1`, for which the Potency result in assay [1], in [2], in assay [3], in [4], in [5] and in assay [6] was “inactive” throughout. In addition, the Potency result in assay [7], in assay [8], in assay [9], in [10], in assay [12] and in assay [13] was “inactive” in each case. The Potency result (in assay [14]; in [15]; in the assay with Aromatase (Homo sapiens)) was “inactive” throughout.
Take `CCCCOCC1CO1` (configuration not stated): the Potency result in assay [1], in [2], in assay [3], in assay [4], in assay [5] and in assay [6] was “inactive” in each case. Also, the Potency entry in assay [7], in [8], in assay [9], in [10], in [11] and in assay [12] was “inactive” each time. In addition, the Potency entry (in assay [13]; in assay [14]; in assay [15]; in the assay with Aromatase (Homo sapiens)) was “inactive” each time.
Consider `O=[N+]([O-])/N=C1\NCCN1Cc1ccc(Cl)nc1`, for which the Potency entry in assay [1], in assay [2], in assay [5], in assay [16], in assay [17] and in assay [6] was “inactive” throughout. Further, the Potency result in [19], in [7], in assay [8], in [9], in assay [10] and in [11] was “inactive” in each case. Also, the Potency entry (in assay [12]; in [13]; in assay [14]; in assay [15]; with Aromatase (Homo sapiens)) was “inactive” in each case. Moreover, the Potency result in assay [3] is “inactive and 8.41 µM (active)”; in assay [4], “inactive and 5.31 µM (active)”. The activity change in assay [18] was 0.161% (inactive) and 4.01% (inactive) and 0.695% (inactive).
